Compounds with a hit are over-represented: about 12% of the library has one in this group of screens.
G9a block: inhibitors of human histone lysine methyltransferase G9a; G9a H3K9 monomethylation, AlphaScreen, 2 h; Q96KQ7; Potency, µM (top dose mostly 102 µM), for the others: top-dose activity, negative = inhibition, hits mostly inhibitors; actives 8.8% (n = 350,000); also: % is scaled to controls: 0 for no effect and ±100 for the full control effect; nearly all actives have a fitted effect of over 75% in size
Target sequence (Q96KQ7 913-1193 limits assumed): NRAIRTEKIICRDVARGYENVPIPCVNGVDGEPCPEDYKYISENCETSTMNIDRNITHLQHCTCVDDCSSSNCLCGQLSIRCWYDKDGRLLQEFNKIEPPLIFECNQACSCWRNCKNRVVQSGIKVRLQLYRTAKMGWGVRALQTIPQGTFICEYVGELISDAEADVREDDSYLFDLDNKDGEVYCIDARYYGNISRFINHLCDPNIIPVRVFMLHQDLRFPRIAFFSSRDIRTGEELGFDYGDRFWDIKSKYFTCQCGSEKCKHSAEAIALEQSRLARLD
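AlphaScreen detection with an anti-monomethyl H3K9 antibody quantified product after a 2 h room-temperature reaction containing 500 nM biotinylated H3K9 peptide, 20 µM SAM and 20 nM enzyme, which had been preincubated 15 min with compound.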
Sfp inh: inhibitors of Bacillus subtilis Sfp phosphopantetheinyl transferase; Biochemical Sfp PPTase activity, qHTS; Potency, µM, without a hit: largest response in the series, negative = inhibition, usual class: inhibitors; actives 3.5% (n = 310,000);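 also: the enzyme is Sfp with the accession as filed and its product quenches rhodamine fluorescence; 0% = enzyme reaction without inhibitor and -100% = no enzyme wells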
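With Hepes-Na pH 7.6 buffer containing 10 mM MgCl2, Sfp (15 nM) modified BHQ-2-YbbR (12.5 uM) using rhodamine-CoA (5 uM). Two reads 30 minutes apart at 525/598 nm yielded each well's rate.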
JMJD2A Tudor inh: blocks the human JMJD2A Tudor domain; O75164; actives 4.4% (n = 390,000); AlphaScreen JMJD2A-Tudor / H3K4me3 peptide binding; Potency, µM (top dose mostly 114 µM), without a hit: top-dose activity change, negative = inhibition, hits mostly inhibitors; also: % is scaled to controls: 0 for no effect and ±100 for the full control effect; nearly all actives have a fitted effect of over 50% in size
PLK1 PBD inh: inhibitors of human PLK1 polo-box domain binding; Potency, µM, for inactives: max response, negative = inhibition, usual class: inhibitors; P53350; AID 720504; Plk1 PBD binding of FITC phosphopeptide, fluorescence polarization; actives 2.8% (n = 360,000); also: series mostly up to about 57 µM; % is scaled to controls: 0 for no effect and ±100 for the full control effect; nearly all actives have a fitted effect of over 65% in size
BAZ2B block: blocks human BAZ2B. AlphaScreen BAZ2B-H3K14Ac peptide displacement. Q9UIF8. AID 504333. Potency, µM (highest dose often 114 µM), inactives show at the highest dose activity change, negative = inhibition, actives largely listed as inhibitors. actives 4.4% (n = 360,000); also: % is scaled to controls: 0 for no effect and ±100 for the full control effect; nearly all actives have a fitted effect of over 60% in size
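AlphaScreen displacement of biotin-H3(5-23)K14Ac peptide (50 nM final) from BAZ2B (50 nM final) in PBS pH 7.4, 0.01% Tween-20; complex preformed 30 min RT, then compounds (top 110 uM) 30 min RT, beads 20 min dark.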
HP1b chromo inh: blocks HP1-beta chromodomain binding to methylated histone tails; AID 540317; Potency, µM (highest dose often 114 µM), inactives show at the top dose activity change, negative = inhibition, most hits filed as inhibitors; actives 0.56% (n = 390,000); AlphaScreen HP1-beta / biotin-H3K9me3 peptide binding; P83916; also: nearly all actives have a fitted effect of over 70% in size
Target sequence (P83916 whole entry, looked up): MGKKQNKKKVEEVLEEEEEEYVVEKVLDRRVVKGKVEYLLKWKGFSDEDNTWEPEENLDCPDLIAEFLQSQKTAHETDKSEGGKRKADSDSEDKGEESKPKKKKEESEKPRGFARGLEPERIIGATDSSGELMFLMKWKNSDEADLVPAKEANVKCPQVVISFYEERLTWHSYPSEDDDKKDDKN
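HP1-beta protein (50 nM final) preincubated 30 min at room temperature with biotinylated H3(1-18)K9me3 peptide (50 nM) in PBS pH 7.4, 0.01% Tween-20, then compound added for 30 min. AlphaScreen streptavidin donor/nickel chelate acceptor beads (10 ug/mL final), 30 min dark, luminescence read.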
The depositor's hits bear a star; ! = not confirmed by another sample; [ ] = another dose, or the depositor's remark. Calls follow the shape of the dose curve; as a rule, active = well fitted curve in the direction sought with a large enough effect; inconclusive = small, poorly fitted or top-dose-only effect, or another doubt; inactive = no such curve, though single readings can be large; an effect the other way counts as inactive or inconclusive. Potency is read from the fitted curve at half-maximal effect.

What do the screens show for `CCOc1ccc(C(=O)COC(=O)Cc2n[nH]c(=O)c3ccccc23)cc1`?
G9a block: -37%; JMJD2A Tudor inh: -2%; PLK1 PBD inh: -12%; BAZ2B block: 9%; HP1b chromo inh: 21%

How did Cc1c(C)n(C(=O)CN2CCC(C(N)=O)CC2)c2ccccc12 do in these assays?
G9a block: 10%[59 µM]; Sfp inh: -5%; JMJD2A Tudor inh: -18%; PLK1 PBD inh: -5%; BAZ2B block: -6%; HP1b chromo inh: 32%

What do the screens show for `COc1ccc(C(=O)OCc2c(F)cccc2Cl)cc1S(=O)(=O)N1CCOCC1`?
G9a block: -11%[2.33 µM]; JMJD2A Tudor inh: -5%; PLK1 PBD inh: 2%; BAZ2B block: -7%; HP1b chromo inh: 1%

What do the screens show for `O=C(Nc1ccc(CN2CCOCC2)cc1)c1ccc(Cl)cc1`?
G9a block: -9%; Sfp inh: 17%; JMJD2A Tudor inh: -16%; PLK1 PBD inh: 2%; BAZ2B block: -3%; HP1b chromo inh: 36%

What do the screens show for `O=c1cc(CN2CCCc3ccccc32)nc2sccn12`?
G9a block: inconclusive; Sfp inh: -26%; JMJD2A Tudor inh: -22%; PLK1 PBD inh: inconclusive; BAZ2B block: -14%; HP1b chromo inh: 21%

What do the screens show for `CCOC(=O)c1sc(NC(=O)C2c3ccccc3Oc3ccccc32)c(C#N)c1C`?
G9a block: 2.2µM*; JMJD2A Tudor inh: -11%; BAZ2B block: -1%; HP1b chromo inh: -14%

How did O=C(CSc1ncn[nH]1)Nc1ccc(Cl)c(S(=O)(=O)N2CCOCC2)c1 do in these assays?
G9a block: 50µM*; Sfp inh: 11%; JMJD2A Tudor inh: -19%; PLK1 PBD inh: -20%; HP1b chromo inh: 61%

How did CCCn1c(=N)n(CC(O)c2ccco2)c2ccccc21 (configuration not stated) do in these assays?
G9a block: -6%[59 µM]; Sfp inh: 8%; JMJD2A Tudor inh: -16%; PLK1 PBD inh: 3%; BAZ2B block: -1%; HP1b chromo inh: 10%

How did COc1ccc(NC(=O)c2ccc(-c3ccc([N+](=O)[O-])cc3)o2)cc1 do in these assays?
G9a block: inconclusive; Sfp inh: -76%; JMJD2A Tudor inh: -10%; PLK1 PBD inh: -4%; BAZ2B block: -1%; HP1b chromo inh: 18%

What do the screens show for `COCCN1CCc2[nH]c(=S)[nH]c(=O)c2C1`?
G9a block: 32µM*; Sfp inh: 56µM*; JMJD2A Tudor inh: -2%; PLK1 PBD inh: -3%; BAZ2B block: inconclusive; HP1b chromo inh: 25%

Results for CCOc1ccc(C2C(C(=O)c3ccc(C)o3)=C(O)C(=O)N2Cc2cccnc2)cc1 (configuration not stated) ?
G9a block: 40µM*; Sfp inh: 0%; JMJD2A Tudor inh: 89µM*; PLK1 PBD inh: -20%; BAZ2B block: -27%

What do the screens show for `CCN(CC)CCCN=C1N[C@@H](c2ccccc2)C(C(=O)OC)=C(C)N1CC`?
G9a block: 40µM*!; Sfp inh: -5%; JMJD2A Tudor inh: 32µM*; PLK1 PBD inh: -1%; BAZ2B block: 79µM*; HP1b chromo inh: 16%

Results for CC1=C(C)CS(=O)N(S(=O)(=O)c2ccccc2)C1 (configuration not stated) ?
G9a block: 8.9µM*; Sfp inh: 14µM*; JMJD2A Tudor inh: -20%; PLK1 PBD inh: 1.5µM*; BAZ2B block: 3%; HP1b chromo inh: 30%

Results for Cc1ccc(NC(=O)c2ccc(Cn3cc([N+](=O)[O-])cn3)cc2)c(C)c1 ?
G9a block: 7%[59 µM]; Sfp inh: -18%; JMJD2A Tudor inh: -9%; PLK1 PBD inh: -11%; BAZ2B block: -1%; HP1b chromo inh: 2%

What do the screens show for `CCOc1ccc2nc(N3CCCC(C(=O)NCCc4ccc(OC)cc4OC)C3)sc2c1` (configuration not stated)?
G9a block: -4%[59 µM]; JMJD2A Tudor inh: -16%; BAZ2B block: -30%; HP1b chromo inh: 44%

What do the screens show for `CC(NC(=O)/C(=C\c1cccc([N+](=O)[O-])c1)NC(=O)c1ccco1)C(=O)O` (configuration not stated)?
G9a block: 28%[0.501 µM]; Sfp inh: 79µM*; JMJD2A Tudor inh: -17%; PLK1 PBD inh: -5%; BAZ2B block: inconclusive; HP1b chromo inh: 34%

Results for O=C(O)COn1c(-c2ccccc2)nc2ccc([N+](=O)[O-])cc21 ?
G9a block: 45µM*; Sfp inh: 25%; JMJD2A Tudor inh: inconclusive; PLK1 PBD inh: inconclusive; BAZ2B block: 50µM*; HP1b chromo inh: 11%

Results for CC1CCN(C(=O)CSc2nnc(Cc3cc(=O)[nH]c(=O)[nH]3)n2-c2ccc(Cl)cc2)CC1 ?
G9a block: 35µM*; Sfp inh: -22%; JMJD2A Tudor inh: -9%[57.1 µM]; PLK1 PBD inh: 0%; BAZ2B block: -4%; HP1b chromo inh: 22%[57 µM]

How did Cc1cccc(C)c1NC(=O)CN(C)C(=O)C1=COCCO1 do in these assays?
G9a block: inconclusive; JMJD2A Tudor inh: 1%; PLK1 PBD inh: -1%; BAZ2B block: 0%; HP1b chromo inh: 43%

What do the screens show for `COc1cc(/C=C2\C(=N)N3N=C(S(C)(=O)=O)SC3=NC2=O)cc(OC)c1OCCOc1cccc(C)c1`?
G9a block: inconclusive; Sfp inh: -5%; JMJD2A Tudor inh: inconclusive; PLK1 PBD inh: 30µM*; BAZ2B block: inconclusive; HP1b chromo inh: -15%

How did CCn1c(NC(=O)/C=C/c2ccc(F)cc2)nc2ccccc21 do in these assays?
G9a block: 42%; Sfp inh: 13%; JMJD2A Tudor inh: -30%; PLK1 PBD inh: -8%; BAZ2B block: 2%; HP1b chromo inh: -1%

What do the screens show for `O=C(Oc1cccc2cccnc12)c1ccc(Br)o1`?
G9a block: inconclusive; Sfp inh: -16%; JMJD2A Tudor inh: -23%; PLK1 PBD inh: -1%; BAZ2B block: 50µM*; HP1b chromo inh: 29%

What do the screens show for `COc1ccc(C(=O)N2CCCCC2CCN2CCCCC2)cc1` (configuration not stated)?
G9a block: 9%[59 µM]; JMJD2A Tudor inh: 3%; BAZ2B block: 0%; HP1b chromo inh: 44%

How did O=C1c2ccccc2C(=O)N1c1noc2ccccc12 do in these assays?
JMJD2A Tudor inh: -5%

What do the screens show for `O=C(N/N=C/c1cccnc1)c1ccccc1`?
G9a block: 14%; Sfp inh: 3%; JMJD2A Tudor inh: -11%; PLK1 PBD inh: -3%; BAZ2B block: 5%; HP1b chromo inh: 19%

How did CC(=O)N1CCc2cc(CNS(=O)(=O)c3cccs3)ccc21 do in these assays?
G9a block: -1%[59 µM]; JMJD2A Tudor inh: -18%; BAZ2B block: -1%; HP1b chromo inh: 25%[57 µM]

Results for Cn1c(-c2ccco2)n[nH]c1=S ?
G9a block: 4.5µM*; Sfp inh: -14%; JMJD2A Tudor inh: 7.9µM*; PLK1 PBD inh: -19%; BAZ2B block: -13%; HP1b chromo inh: 22%
